Screens (PubChem)
Shown are actives, neighbours in structure and some others; about 8% of the full set was active somewhere.
MCF10A rerep – DNA re-replication induction in MCF 10a cells | MCF 10A DNA re-replication, Hoechst nuclear intensity, 48 h | Potency, µM (series often up to 46.1 µM), for the others: top-dose activity, positive = re-replication, most hits filed as activators | hit rate 2.9% among 350,000 | AID 624296; note: % of control where 0% means no effect; nearly all actives have a fitted effect of over 50% in size
KB-V1 MDR tox – KB-V1 MDR subline cytotoxicity. KB-V1 MDR cells viability, CellTiter-Glo, 72 h. Potency, µM (titrated, usually from 46.1 µM), hits mostly cytotoxic. hit rate 3.4% among 400,000. AID 1347076; note: % is set by controls: 0 for no effect and ±100 for the full control effect; nearly all actives have a fitted effect of over 60% in size
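KB-V1 cells (P-gp-expressing MDR subline of KB-3-1) in phenol-red-free DMEM with 10% FBS were exposed to library compounds over a concentration series for 72 h at 37 degrees C. Viability read by CellTiter-Glo luminescence; concentration-effect curves fitted after normalization.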
HT1080 IDH1KD tx – toxicity to HT-1080 IDH1 knockdown cells (counter line); hit rate 2% among 360,000; Potency, µM (series often up to 46.1 µM), without a hit: at the highest dose activity, negative = toxicity, most hits filed as cytotoxic; HT-1080 IDH1 knockdown viability, ATP luminescence, 48 h;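 note: 0% = DMSO wells and -100% = cell-free medium wells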
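Using the IDH1-knockdown HT-1080 line run in the same batch and compound series as the NT line, viability after 48 h at 37 °C was determined by CellTiter-Glo luminescence and expressed as % activity.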
SW480 rereplic – DNA re-replication induction in SW480 cells; SW480 DNA re-replication, Hoechst DNA content imaging, 48 h; Potency, µM (titrated, usually from 46.1 µM), for the others: at the top dose re-replication activation, most hits filed as activators; hit rate 1.8% among 340,000; AID 624297; note: % of control where 0% means no effect; nearly all actives have a fitted effect of over 55% in size
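250 cells/well; 23 nL cpd via pin tool; 48 hr, 37 C, 5% CO2; Hoechst 40 min; imager read of total nuclear intensity, ex 405/em 500-530 nm.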
KB-3-1 cytotox – kills parental KB-3-1 adenocarcinoma cells. KB-3-1 viability, CellTiter-Glo ATP luminescence, 72 h. Potency, µM (top dose mostly 46.1 µM), most hits filed as cytotoxic. hit rate 1.4% among 400,000. AID 1347075; note: % is set by controls: 0 for no effect and ±100 for the full control effect; nearly all actives have a fitted effect of over 60% in size
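Cells are dispensed, compounds pinned in, plates held at 37 °C for 72 h, then CellTiter-Glo is added and luminescence read after 10 minutes. Cell line: parental KB-3-1 in phenol-red-free DMEM, 10% FBS.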
HT1080NT lethal – kills 2HG-producing HT-1080-NT fibrosarcoma cells | AID 686970 | HT-1080-NT fibrosarcoma viability, CellTiter-Glo ATP luminescence, 48 h | Potency, µM (titrated, usually from 46.1 µM), without a hit: at the top dose activity, negative = less viability, most hits filed as cytotoxic | hit rate 1.6% among 360,000;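 note: NT is the 2HG producing partner of a matched IDH1 knockdown line; 0% = DMSO-treated cells and -100% = media-only wells without cells; nearly all actives have a fitted effect of over 55% in size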
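Fibrosarcoma NT cells, 750 per well in 5% FBS RPMI, were exposed to compound for 48 hours. Viability: CellTiter-Glo luminescence.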
Active calls of the source: *; [ ] = dose if it differs, or a comment. Calls come from the whole dose curve; as a rule, active = well fitted curve in the direction sought with a large enough effect; inconclusive = small, poorly fitted or top-dose-only effect, or another doubt; inactive = no such curve, though single readings can be large; an effect the other way counts as inactive or inconclusive. Potency is the fitted concentration of half-maximal effect.

O=C(NN1C(=O)C2C3c4ccccc4C(c4ccccc43)C2C1=O)c1ccc(Cl)cc1 (stereo unspecified) was read as MCF10A rerep 7%, KB-V1 MDR tox 16µM*, HT1080 IDH1KD tx 0%, SW480 rereplic -8%, KB-3-1 cytotox inactive and HT1080NT lethal -5%.
`Cc1cccnc1C(NC(=O)C1CCN(CCCc2ccccc2)CC1)c1ccc(Cl)cc1` (stereo unspecified) gave KB-V1 MDR tox inactive, HT1080 IDH1KD tx inconclusive, KB-3-1 cytotox inactive and HT1080NT lethal 26µM*.
`O=C(N[C@@H](Cc1ccccc1)C(=O)CCl)OCc1ccccc1` gave MCF10A rerep inconclusive, KB-V1 MDR tox 23µM*, HT1080 IDH1KD tx 21µM*, SW480 rereplic inconclusive, KB-3-1 cytotox inconclusive and HT1080NT lethal 6.5µM*.
`C(=C\c1ccccc1)/CN1CCN(C(c2cc3ccccc3o2)c2nnnn2Cc2ccccc2)CC1` (stereo unspecified) gave KB-V1 MDR tox 16µM*, HT1080 IDH1KD tx 9%, KB-3-1 cytotox inactive and HT1080NT lethal 18%.
Cc1noc(/C=C/c2nn(C)cc2Cl)c1[N+](=O)[O-] was read as MCF10A rerep 21µM*, KB-V1 MDR tox inconclusive, HT1080 IDH1KD tx inconclusive, SW480 rereplic inconclusive, KB-3-1 cytotox inconclusive and HT1080NT lethal -28%.
Screening O=C(Nc1ccc(S(=O)(=O)N2CCCCC2)cc1)C1CCCN(C(=O)c2ccc(Cl)cc2)C1 (stereo unspecified) returned MCF10A rerep 29%, KB-V1 MDR tox inactive, HT1080 IDH1KD tx -10%, SW480 rereplic -1%, KB-3-1 cytotox 9.2µM* and HT1080NT lethal -8%.
CN(C)c1ccc(C(C(=O)NC2CCCCC2)N(Cc2ccco2)C(=O)c2snc(C(N)=O)c2N)cc1 (stereo unspecified) was read as MCF10A rerep 9%, KB-V1 MDR tox 21µM*, HT1080 IDH1KD tx 0%, SW480 rereplic 11%, KB-3-1 cytotox inconclusive and HT1080NT lethal 8%.
O=C(Nc1cc(Cl)ccc1Cl)c1cc([N+](=O)[O-])cc(Br)c1O was read as KB-V1 MDR tox inactive and KB-3-1 cytotox inactive.
`Cc1ccc(C(=O)c2cc([N+](=O)[O-])ccc2N2CCCCC2)cc1` gave MCF10A rerep inconclusive, KB-V1 MDR tox inconclusive, HT1080 IDH1KD tx 0.92µM*, SW480 rereplic 0.58µM*, KB-3-1 cytotox inactive and HT1080NT lethal 0.82µM*.
For CCOc1ccc(NC2=C(OC)C(=O)c3ccccc3C2=O)cc1 the results were MCF10A rerep 13%, KB-V1 MDR tox inconclusive, HT1080 IDH1KD tx -16%, SW480 rereplic 10%, KB-3-1 cytotox inactive and HT1080NT lethal -12%.
COc1ccc(NC(=S)NNC(=S)Nc2cccc(C(F)(F)F)c2)cc1 was read as MCF10A rerep 15µM*, KB-V1 MDR tox inactive, HT1080 IDH1KD tx inconclusive, SW480 rereplic -35%, KB-3-1 cytotox inactive and HT1080NT lethal -25%.
C/C(=N\NC(=O)c1ccccc1[N+](=O)[O-])c1c(O)cc(C)oc1=O was read as MCF10A rerep -6%, KB-V1 MDR tox inactive, HT1080 IDH1KD tx 15%, SW480 rereplic -7%, KB-3-1 cytotox inactive and HT1080NT lethal 20%.
Screening CCCCCCCCCc1conc1C(=O)/C=C/c1oc2c(c1C)CCC(C)C2 (stereo unspecified) returned KB-V1 MDR tox inactive, HT1080 IDH1KD tx inconclusive, KB-3-1 cytotox inactive and HT1080NT lethal inconclusive.
For O=c1cc(-c2ccccc2Cl)oc2c([N+](=O)[O-])c(O)cc(O)c12 the results were MCF10A rerep 0.82µM*, KB-V1 MDR tox inactive, HT1080 IDH1KD tx -29%, SW480 rereplic -3%, KB-3-1 cytotox inactive and HT1080NT lethal -29%.
